Data on 28 molecules can be found in PubChem BioAssay (NCATS).

Test [1] deals with Voltage-gated inwardly rectifying potassium channel KCNH2 (Homo sapiens) (UniProt Q12809). As to the kind of experiment: qHTS Assay for Small Molecule Inhibitors of the Human hERG Channel Activity (AID 588834).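 Also: lower thallium flux fluorescence means stronger hERG block; nearly all actives have a fitted effect of over 50% in size.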 Also: potency is read from the fitted curve at half-maximal effect. The note with it: U2OS BacMam hERG, FluxOR thallium flux fluorescence; series mostly up to 46.1 µM. The essentials: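 Measured: FluxOR fluorescence after thallium stimulation in U2OS cells transduced with hERG by baculovirus. Compounds pre-incubated around 10 min; medium Opti-MEM with 2% FCS. AC50 from Hill equation.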
Sequence of Voltage-gated inwardly rectifying potassium channel KCNH2 (Homo sapiens) (Q12809 whole entry, looked up): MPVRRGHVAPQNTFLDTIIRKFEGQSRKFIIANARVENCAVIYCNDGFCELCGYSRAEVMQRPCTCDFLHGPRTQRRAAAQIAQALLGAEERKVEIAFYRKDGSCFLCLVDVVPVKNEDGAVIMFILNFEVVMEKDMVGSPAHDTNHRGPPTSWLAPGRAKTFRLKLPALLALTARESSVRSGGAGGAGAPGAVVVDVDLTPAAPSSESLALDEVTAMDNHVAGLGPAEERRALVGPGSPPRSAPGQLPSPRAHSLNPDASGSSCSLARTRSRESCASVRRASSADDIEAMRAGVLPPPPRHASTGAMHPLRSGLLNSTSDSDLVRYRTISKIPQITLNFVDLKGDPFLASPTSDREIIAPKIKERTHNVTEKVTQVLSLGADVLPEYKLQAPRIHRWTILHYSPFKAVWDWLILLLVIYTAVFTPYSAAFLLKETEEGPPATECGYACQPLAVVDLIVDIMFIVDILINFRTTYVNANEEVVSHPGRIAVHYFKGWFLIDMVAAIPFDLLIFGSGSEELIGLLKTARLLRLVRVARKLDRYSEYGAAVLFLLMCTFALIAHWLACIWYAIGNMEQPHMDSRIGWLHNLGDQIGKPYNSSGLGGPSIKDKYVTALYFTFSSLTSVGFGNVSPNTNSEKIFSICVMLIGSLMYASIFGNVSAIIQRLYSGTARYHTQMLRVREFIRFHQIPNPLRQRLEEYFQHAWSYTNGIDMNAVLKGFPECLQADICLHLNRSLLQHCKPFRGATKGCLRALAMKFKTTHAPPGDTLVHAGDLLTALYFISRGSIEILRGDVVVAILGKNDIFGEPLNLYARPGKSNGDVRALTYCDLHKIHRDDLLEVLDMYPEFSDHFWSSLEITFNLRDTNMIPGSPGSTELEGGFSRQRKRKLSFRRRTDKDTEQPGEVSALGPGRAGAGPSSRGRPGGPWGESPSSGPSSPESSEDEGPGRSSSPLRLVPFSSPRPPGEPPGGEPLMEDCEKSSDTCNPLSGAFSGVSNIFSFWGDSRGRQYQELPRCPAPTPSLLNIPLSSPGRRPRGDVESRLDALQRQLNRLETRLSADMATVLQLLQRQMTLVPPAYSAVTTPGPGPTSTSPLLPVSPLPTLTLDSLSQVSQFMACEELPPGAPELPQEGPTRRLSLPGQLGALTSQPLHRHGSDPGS

Test [2] addresses Glutaminase kidney isoform, mitochondrial (Homo sapiens) (UniProt O94925). The test is described as follows: qHTS for Inhibitors of Glutaminase (GLS): LOPAC Validation (AID 624146). Also: nearly all actives have a fitted effect of over 60% in size. Also: potency is read from the fitted curve at half-maximal effect. The note with it: glutaminase enzyme activity inhibition; series mostly up to 46.1 µM. An outline of the steps:
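Compounds were pin-transferred onto hKGA, after which L-glutamine (1 mM solution) and a detection mix of glutamate oxidase, HRP and Amplex Red were added. Initial and 30 min RT fluorescence reads were collected.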

Test [3] in a line: qHTS of Trypanosoma Brucei Inhibitors: LOPAC Validation (AID 624147). Also: 0% is about no effect. The note with it: purified enzyme assay, luminescence, 45 min; series mostly up to 57.5 µM. An outline of the steps: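 TbPYK + substrate in 50 mM TEA pH 7.2, 100 mM KCl, 10 mM MgCl2, 0.05% BSA, 0.01% Tween-20; cpd pinned; ADP 130 uM final; 45 min RT; Kinase-Glo Plus 10 min; luminescence endpoint.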
A general note: In qHTS, concentration-response curves come from the screen itself.

The target of test [4] is Glucagon-like peptide 1 receptor (Homo sapiens) (UniProt P43220). As to the kind of experiment: qHTS of GLP-1 Receptor Agonists: LOPAC Validation (AID 624148).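 Also: 0% is about no effect; higher luminescence signal means agonism.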 The note with it: GLP-1R agonist cell assay; series mostly up to 46.1 µM. The essentials: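 HEK293 cells stably co-expressing GLP-1R and a cAMP-responsive luciferase reporter, plated 12 hours before compound, then incubated 4-6 hr at 37 deg C. Luminescence read 12 min after detection reagent.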
Sequence of Glucagon-like peptide 1 receptor (Homo sapiens) (P43220 whole entry, looked up): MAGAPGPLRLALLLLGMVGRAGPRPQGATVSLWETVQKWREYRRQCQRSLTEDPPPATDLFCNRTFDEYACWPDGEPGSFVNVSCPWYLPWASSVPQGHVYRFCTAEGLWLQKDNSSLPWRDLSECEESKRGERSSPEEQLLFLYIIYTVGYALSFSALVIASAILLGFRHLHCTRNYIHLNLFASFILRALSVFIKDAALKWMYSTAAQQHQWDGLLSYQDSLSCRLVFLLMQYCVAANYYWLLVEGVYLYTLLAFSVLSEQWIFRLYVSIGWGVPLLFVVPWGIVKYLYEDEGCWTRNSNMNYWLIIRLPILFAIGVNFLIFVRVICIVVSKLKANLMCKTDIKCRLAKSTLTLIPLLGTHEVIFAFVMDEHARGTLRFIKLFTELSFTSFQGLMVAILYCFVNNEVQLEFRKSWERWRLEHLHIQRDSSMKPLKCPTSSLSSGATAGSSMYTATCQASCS

Test [5] can be described thus: HTS Assay for Allosteric Antagonists of the Human D2 Dopamine Receptor: Hit Validation in HTRF (AID 624455).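 Also: stable D1 dopamine receptor cell line scored for blocking the D1 response; % is scaled to controls: 0 for no effect and ±100 for the full control effect.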 Conditions: Cells stably expressing D1 dopamine receptor, inhibition mode; series mostly up to 46.1 µM. An outline of the steps: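 Hit validation in cells stably expressing the D1 dopamine receptor, run in HTRF format. Compounds were tested for their ability to inhibit the D1-mediated response.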

Test [6] is described as follows: qHTS of Nrf2 Activators: LOPAC Validation (AID 624149). Also: 0% is about no effect. Conditions: Nrf2/ARE reporter cell assay; series mostly up to 46.1 µM. An outline of the steps: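 AREc32_Fluc cells, 1000/well in OPTI-MEM with 5% FBS, grown overnight, then exposed to compounds for 24 hr at 37 deg C, 5% CO2. ARE-driven firefly luciferase read by Steady-Glo luminescence after 30 min at RT.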

A short description of test [7]: qHTS assay for small molecule activators of the nuclear factor-kappa B (NF-kB) signaling pathway (AID 651749; active = well fitted activation curve with a large enough effect in the signal ratio; the % refers to the signal ratio; also: % of control where 0% means no effect). The note with it: NF-kB-bla ME-180 cells, beta-lactamase FRET ratio, 16 h; stronger effect = higher value. The essentials: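 NF-kB-bla ME-180 cells carrying a beta-lactamase reporter under an NF-kB response element, 2,000 cells/well, exposed to compound for 16 hr at 37C; FRET-based beta-lactamase fluorescence read-out of pathway activation.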

The nature of test [8]: qHTS assay for environmental chemicals that activate the Aryl hydrocarbon Receptor (AhR) signaling pathway (AID 651777). Also: % of control where 0% means no effect; nearly all actives have a fitted effect of over 15% in size. Conditions: 1A2-DRE human hepatoma cells, luciferase, 24 h; stronger effect = higher value. The essentials: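 Human hepatoma 1A2-DRE cells, stably carrying a dioxin response element and CYP1A2 promoter driving luciferase, were exposed to compounds for 24 hr at 37 C and 5% CO2. Luciferase signal was then read after 30 min One-Glo at room temperature.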

For test [9], the target named is Peroxisome proliferator-activated receptor alpha (Homo sapiens) (UniProt Q07869). As to the kind of experiment: qHTS assay for small molecule agonists of the peroxisome proliferator-activated receptor alpha (PPARalpha) signaling pathway (AID 651778). Also: % of control where 0% means no effect. The note with it: PathHunter PPARalpha complementation, chemiluminescence, 6 h; max response: stronger effect = higher value. An outline of the steps:
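Enzyme-fragment complementation assay in which ligand-bound PPARalpha translocates and forms an active enzyme that generates chemiluminescence. Cells were plated overnight, exposed to compound for 6 hr at 37 C, and then given detection reagent for 60 min at room temperature.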

Test [10] is described as follows: qHTS assay for small molecule agonists of the antioxidant response element (ARE) signaling pathway (AID 651741; active = well fitted activation curve with a large enough effect in the signal ratio; the % refers to the signal ratio; also: % of control where 0% means no effect). The note with it: HepG2 ARE-bla reporter, beta-lactamase FRET ratio, 16 h; series mostly up to 96 µM. An outline of the steps:
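CellSensor ARE-bla HepG2 cells (2,000/well) carrying ARE-driven beta-lactamase, exposed 16 h at 37 C. LiveBLAzer B/G FRET substrate added for 2 h at room temperature; fluorescence intensity read.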

Test [11] is described as follows: qHTS assay for small molecule disruptors of the mitochondrial membrane potential - 1 hr assay (AID 651754; calls by dose curve; also: % is scaled to controls: 0 for no effect and ±100 for the full control effect; nearly all actives have a fitted effect of over 35% in size). The note with it: series mostly up to 92.2 µM. The essentials: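 HepG2 cells, attached overnight, were exposed to compound for 1 hr at 37C, then stained 30 min with a potentiometric dye. Ratio of red aggregate (590nm) to green monomer (535nm) fluorescence reports membrane potential; collapse shifts signal toward green.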

Test [12] is described as follows: qHTS assay for small molecule disruptors of the mitochondrial membrane potential - 5 hr assay (AID 651755; calls by dose curve; also: % is scaled to controls: 0 for no effect and ±100 for the full control effect; nearly all actives have a fitted effect of over 40% in size). Conditions: JC-1-type ratio dye; series mostly up to 92.2 µM. An outline of the steps:
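HepG2 cells (2,000/well), attached overnight, exposed to compound 5 hr at 37C, then Mito-MPS dye 30 min. Fluorescence read for monomers (490/535 nm) and aggregates (540/590 nm).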

Test [13] addresses Tumor necrosis factor (Homo sapiens) (UniProt P01375). The test is described as follows: qHTS assay to identify small molecules that stimulate Tumor Necrosis Factor-alpha (TNF-alpha) secretion (AID 651757; active = well fitted curve in the direction sought with a large enough effect in the signal ratio; the % refers to the signal ratio; also: 0% is about no effect). The note with it: Human cells, HTRF 665/615 ratio; series mostly up to 92.2 µM. The essentials:
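THP-1 cells (3000/well) exposed to compounds 17 hrs at 37 C. Secreted TNF-alpha detected by HTRF with cryptate- and XL665-labeled anti-TNF-alpha antibodies after 3 hr at room temperature.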

Test [14] is described as follows: qHTS assay for small molecule activators of the p53 signaling pathway (AID 651743; active = well fitted activation curve with a large enough effect in the signal ratio, not every such curve was filed as active; the % refers to the signal ratio; also: % of control where 0% means no effect). The note with it: HCT-116 p53RE-bla, beta-lactamase FRET ratio, 16 h; stronger effect = higher value. An outline of the steps: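 p53RE-bla HCT-116 cells carrying a beta-lactamase reporter under p53 response elements were exposed to compounds for 16 hours at 37 C. Reporter activity read as fluorescence after 2 hours at room temperature with LiveBLAzer B/G FRET substrate.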

The nature of test [15]: qHTS assay to identify small molecules that stimulate interleukin-8 (IL-8) secretion (AID 651758; active = well fitted activation curve with a large enough effect in the signal ratio; the % refers to the signal ratio; also: 0% is about no effect). Conditions: HTRF ratio (665/615); series mostly up to 92.2 µM. The essentials: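 THP-1 cells (2000/well) exposed to compound 16 h at 37 C; secreted IL-8 then detected by HTRF with cryptate- and XL665-labelled anti-IL-8 antibody pair after 1-3 h at room temperature.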

Molecules are shown by their SMILES. Values without a mark were called inactive. Records with an inconclusive call do not appear. Calls of active or inactive are those of the source. Unless noted, calls follow the shape of the dose curve; as a rule, active = well fitted curve in the direction sought with a large enough effect; inconclusive = small, poorly fitted or top-dose-only effect, or another doubt; inactive = no such curve, though single readings can be large; an effect the other way counts as inactive or inconclusive.

Sequence of Peroxisome proliferator-activated receptor alpha (Homo sapiens) (Q07869 whole entry, looked up, the tested form may be a part): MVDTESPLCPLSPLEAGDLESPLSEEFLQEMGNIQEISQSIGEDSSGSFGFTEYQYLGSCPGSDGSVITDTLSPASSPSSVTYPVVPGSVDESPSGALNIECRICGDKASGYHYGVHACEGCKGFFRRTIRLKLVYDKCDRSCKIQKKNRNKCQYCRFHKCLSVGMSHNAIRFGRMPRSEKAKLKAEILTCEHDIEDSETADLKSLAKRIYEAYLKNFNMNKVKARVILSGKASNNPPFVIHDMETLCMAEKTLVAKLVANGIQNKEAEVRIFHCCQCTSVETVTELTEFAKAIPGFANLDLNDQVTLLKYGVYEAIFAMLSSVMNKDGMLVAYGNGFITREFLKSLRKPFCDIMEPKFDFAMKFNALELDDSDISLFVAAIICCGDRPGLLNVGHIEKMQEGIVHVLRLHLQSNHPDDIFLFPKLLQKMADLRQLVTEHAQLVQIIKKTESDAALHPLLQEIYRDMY
Sequence of Glutaminase kidney isoform, mitochondrial (Homo sapiens) (O94925 whole entry, looked up, canonical isoform): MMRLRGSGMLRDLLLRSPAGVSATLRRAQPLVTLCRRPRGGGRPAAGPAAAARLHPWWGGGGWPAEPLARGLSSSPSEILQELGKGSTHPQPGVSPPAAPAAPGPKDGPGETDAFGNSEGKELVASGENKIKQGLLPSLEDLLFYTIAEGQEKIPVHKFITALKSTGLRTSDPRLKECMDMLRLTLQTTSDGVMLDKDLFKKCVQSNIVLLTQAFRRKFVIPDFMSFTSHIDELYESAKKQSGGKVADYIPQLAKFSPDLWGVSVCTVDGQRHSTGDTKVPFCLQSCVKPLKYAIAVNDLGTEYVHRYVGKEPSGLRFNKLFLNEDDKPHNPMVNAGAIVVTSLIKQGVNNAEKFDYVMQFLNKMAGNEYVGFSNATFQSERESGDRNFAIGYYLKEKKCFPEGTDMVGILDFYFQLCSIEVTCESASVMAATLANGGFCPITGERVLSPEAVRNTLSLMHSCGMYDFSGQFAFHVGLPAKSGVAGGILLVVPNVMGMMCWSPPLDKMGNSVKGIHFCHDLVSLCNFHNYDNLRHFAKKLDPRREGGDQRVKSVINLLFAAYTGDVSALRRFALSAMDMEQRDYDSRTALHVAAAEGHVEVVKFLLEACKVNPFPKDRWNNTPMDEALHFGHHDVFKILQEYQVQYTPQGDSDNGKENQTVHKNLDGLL
Sequence of Tumor necrosis factor (Homo sapiens) (P01375 whole entry, looked up): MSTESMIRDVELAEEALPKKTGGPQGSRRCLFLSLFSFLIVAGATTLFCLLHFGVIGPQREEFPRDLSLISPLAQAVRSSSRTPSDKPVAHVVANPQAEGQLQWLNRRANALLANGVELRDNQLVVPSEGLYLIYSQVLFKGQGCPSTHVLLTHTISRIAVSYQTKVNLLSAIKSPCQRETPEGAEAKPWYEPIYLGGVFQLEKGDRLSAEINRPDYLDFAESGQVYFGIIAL

For `COc1ccc2c(c1)CCC1C2CC[C@@]2(C)C1CC[C@@H]2NCCCCCCN1C(=O)C=CC1=O` (some centres not stated), the Potency result in test [1], in test [2], in [3], in [4] and in test [5] was “inactive” each time.
On to `CCCc1c(-c2ccc(O)cc2)nn(-c2ccc(O)cc2)c1-c1ccc(O)cc1`, for which the Potency result in test [1], in [2], in test [3], in test [4], in [6] and in test [5] was “inactive” throughout. Also, the activation in [7] is -3.76%; in [8], -1.12%. In [9], the max response was -1.98%.
`O=c1cc(O)cc(/C=C/c2ccc(O)c(O)c2)o1`: the Potency entry in [1], in test [3], in test [4], in [6] and in test [5] was “inactive” in each case. Further, the Potency in test [2] was 1.12 µM (active).
`CCCC(=O)NCCc1c2n(c3ccc(OC)cc13)CCCc1ccccc1-2`: the Potency entry in test [1], in [2], in test [3], in [4], in test [6] and in [5] was “inactive” each time.
In the case of `NCCCCN`, the Potency entry in test [1], in test [2], in test [3], in test [4], in test [6] and in test [5] was “inactive” throughout.
In the case of `Clc1nccc2c1ccc1ccccc12`, the Potency result in test [1], in test [2], in [3], in [4], in test [6] and in test [5] was “inactive” in each case.
Turning to `NC(=O)c1ccccc1`, the Potency entry in [1], in test [2], in test [3], in test [4], in [6] and in test [5] was “inactive” each time. The Potency entry in [10] was “inactive”. The figures for the activation in test [7] and in [8] were 1.72% and 0.0429%, respectively. Also, the molecule was called inactive in test [11], in [12] and in test [13]. Moreover, the max response in [9] was 0.54%.
In the case of `C=CCn1c(=O)c2c(nc(-c3ccc(S(=O)(=O)O)cc3)n2C)n(C)c1=O`, the Potency entry in test [1], in test [2], in test [3], in test [4] and in test [5] was “inactive” throughout.
In the case of `CC1CCN=C(N)S1` (configuration not stated), the Potency entry in test [1], in [2], in test [3], in test [4], in [6] and in [5] was “inactive” in each case.
Turning to `NC1C=CC=C(C(=O)O)C1` (configuration not stated), the Potency result in test [1], in test [2], in test [3], in [4] and in test [5] was “inactive” throughout.
`CC(N)=O`: the Potency entry in test [1], in test [2], in [3], in test [4], in [6] and in test [5] was “inactive” each time.
Take `C[C@H](NC(=O)/C(C#N)=C/c1ccc(O)c(O)c1)c1ccccc1`: the Potency entry in test [1], in test [3], in test [4], in [6] and in test [5] was “inactive” in each case. Moreover, the Potency in test [2] is 0.794 µM (active).
In the case of `N[C@@H](Cc1ccc(O)c(I)c1)C(=O)O`, the Potency entry in test [1], in [2], in [3], in test [4], in test [6] and in [5] was “inactive” throughout.
Take `NC(=O)c1cc[n+](CC2=C(C(=O)O)N3C(=O)[C@@H](NC(=O)[C@@H](c4ccccc4)S(=O)(=O)[O-])[C@H]3SC2)cc1`: the Potency entry in test [1], in test [2], in test [3], in [4] and in test [5] was “inactive” in each case.
`CC(=O)NCCc1c[nH]c2ccc(O)cc12`: the Potency entry in test [1], in [3], in [4] and in [5] was “inactive” in each case. For the same molecule, in test [2], the Potency was 1 µM (active).
Regarding `COc1ccc(NC(=O)c2ccc(-c3ccc(-c4noc(C)n4)cc3C)cc2)cc1N1CCN(C)CC1`, the Potency in test [1] was 3.55 µM (active). The Potency entry in [2], in test [3], in test [4], in [6] and in test [5] was “inactive” in each case.
Turning to `N=C(N)SCCN`, the Potency entry in test [1], in [2], in [3], in [4], in [6] and in test [5] was “inactive” in each case.
`CNC(=O)c1cc2c(cn1)[nH]c1ccccc12`: the Potency result in test [1], in test [2], in test [3], in [4], in test [6] and in test [5] was “inactive” in each case.
For the molecule `CCN(CC)CCCCCCCCOC(=O)c1cc(OC)c(OC)c(OC)c1`, the Potency in test [1] is 11.2 µM (active). In addition, the Potency entry in test [2], in test [3], in [4] and in test [5] was “inactive” throughout.
For the molecule `O=C(O)C1=CC(=C(c2ccc(O)c(C(=O)O)c2)c2ccc(O)c(C(=O)O)c2)C=CC1=O`, the Potency result in test [1], in test [2], in [3], in test [4], in test [6] and in test [5] was “inactive” throughout.
Take `NC1(C(=O)O)CCc2cc(C(=O)O)ccc21` (configuration not stated): the Potency result in test [1], in [2], in test [3], in test [4], in [6] and in test [5] was “inactive” throughout.
As to `COc1ccc2c(c1)c(CC(=O)O)c(C)n2C(=O)c1ccccc1`, the Potency result in test [1], in test [2], in test [3], in [4], in [6] and in test [5] was “inactive” in each case.
With `Nc1ncnc2c1ncn2C1CCCO1` (configuration not stated), the Potency result in test [1], in test [2], in [3], in test [4] and in [5] was “inactive” throughout.
Consider `CN1CCN(c2nc3cc(C(F)(F)F)ccc3n3cccc23)CC1`, for which the Potency in test [1] was 3.98 µM (active). Also, the Potency entry in test [2], in [3], in [4] and in [5] was “inactive” in each case.
For `CC1C(=O)N(C)C(=O)c2nc[nH]c21` (configuration not stated), the Potency entry in [1], in test [2], in test [3], in test [4], in [6] and in [5] was “inactive” throughout.
Take `Cn1c(=O)c2c(nc(/C=C/c3cccc(Cl)c3)n2C)n(C)c1=O`: the Potency in [1] was 11.2 µM (active). Besides, the Potency entry in test [2], in test [3], in [4] and in [5] was “inactive” throughout.
In the case of `CC(=O)C(C)=O`, the activation in test [14] was -1.05%; in test [7], -1.05%; in test [8] it was -0.684%. The result in test [13] and in test [15] was inactive. Further, the max response in test [9] was -2.24%.
On to `Cn1c(=O)c2[nH]c(-c3ccc(S(=O)(=O)O)cc3)nc2n(C)c1=O`, for which the Potency result in [1], in test [3], in test [4] and in test [6] was “inactive” each time.
